Compound activity deposited in PubChem by National Center for Advancing Translational Sciences (NCATS).
Rango dissoc inh – inhibitors of RanGTP-induced Rango-importin beta complex dissociation. Biochemical FRET Rango-importin beta, RanGTP-induced dissociation. Potency, µM (doses to about 46.1 µM), for inactives: top-dose activity change, negative = inhibition. hit rate 0.071% among 340,000. AID 540253; calls by dose curve; note: potency is the fitted concentration of half-maximal effect; % of control where 0% means no effect; nearly all actives have a fitted effect of over 45% in size
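Compounds sat 5 min at room temperature with 0.1 uM Rango biosensor plus 0.25 uM importin beta, then FRET pre-read. RanGTP-RCC1 (0.6 uM Ran, 2mM GTP, 0.2 uM RCC1) added for 45 min, and the CFP/YFP post-read measured blocked complex dissociation.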
B2AR arrestin – agonists driving beta-arrestin recruitment to human beta2-adrenergic receptor. P07550. beta-arrestin recruitment to beta2AR, cell-based reporter. Potency, µM (titrated, usually from 46.1 µM), for the others: at the top dose activation, usual class: activators. hit rate 0.02% among 330,000. AID 492947;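 note: potency is the fitted concentration of half-maximal effect; 0% = DMSO controls and full agonism = EC100 isoproterenol or metaproterenol; nearly all actives have a fitted effect of over 65% in size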
Target sequence (P07550 whole entry, looked up): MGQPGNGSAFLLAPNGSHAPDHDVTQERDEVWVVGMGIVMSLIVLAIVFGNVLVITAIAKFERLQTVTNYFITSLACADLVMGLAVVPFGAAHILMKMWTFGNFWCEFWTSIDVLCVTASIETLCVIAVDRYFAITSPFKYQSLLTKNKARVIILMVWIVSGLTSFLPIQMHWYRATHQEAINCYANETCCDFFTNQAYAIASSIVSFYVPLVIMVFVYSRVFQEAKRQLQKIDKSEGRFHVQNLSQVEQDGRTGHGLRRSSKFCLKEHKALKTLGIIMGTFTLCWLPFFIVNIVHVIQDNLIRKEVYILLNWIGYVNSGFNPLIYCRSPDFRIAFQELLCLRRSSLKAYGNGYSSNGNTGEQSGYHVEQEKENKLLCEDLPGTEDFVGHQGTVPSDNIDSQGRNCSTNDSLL
CCT modulator – cytosolic chaperonin activity modulation; purified chaperonin ATPase assay, HTRF ADP detection, 30 min; activity change, % (test concentration not listed), hits read low; hit rate 0.3% among 360,000; in the data active = activity change below about -30%; note: % is set by controls: 0 for no effect and ±100 for the full control effect
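TRiC at 40 or 20 nM final (batch-dependent) in 30 mM Tris pH 7.4, 100 mM KCl, 5 mM MgCl2, 1 mM DTT, with compound at single 76 uM and 10 uM ATP, 30 min at 37 deg C. ADP detected by HTRF Transcreener, 665/615 ratio.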
Rango complex inh – inhibitors of Rango-importin beta complex formation; Q14974; Rango CFP/YFP FRET sensor + importin beta, 45 min; Potency, µM (doses to about 92.2 µM), for the others: at the highest dose inhibition of complex formation; hit rate 0.031% among 340,000; AID 540263; calls by dose curve;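 note: potency is the fitted concentration of half-maximal effect; 0% = DMSO wells and 100% = buffer wells lacking importin beta; nearly all actives have a fitted effect of over 15% in size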
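FRET biosensor Rango (snurportin 1 IBB between N-terminal EYFP and C-terminal Cerulean), 50 nM in PBS/1 mM DTT/0.02% Tween-20/0.1% BSA, preincubated 5 min RT with compound; 0.125 microM importin beta added, 45 min RT, CFP/YFP FRET ratio read.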
Mm-Cpn inhibitor – M. maripaludis TRiC chaperonin inhibition; AID 504842; purified Mm-Cpn ATPase, ADP Transcreener TR-FRET; hit rate 0.031% among 330,000; Potency, µM (top dose mostly 76.9 µM), for inactives: at the top dose activity, negative = inhibition, actives largely listed as inhibitors; note: potency is the fitted concentration of half-maximal effect; % is set by controls: 0 for no effect and ±100 for the full control effect; nearly all actives have a fitted effect of over 80% in size
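Purified archaeal chaperonin (25 nM final) was preincubated with compound for 10 min at 37°C, then ATP (10 uM final) was added for 30 min at 37°C in Tris pH 7.4/KCl/MgCl2/DTT buffer. ADP was quantified by HTRF Transcreener TR-FRET.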
* marks the source's active call; other numbers are inactive results; ? = inconclusive; · = no result shown; [ ] = another dose, or the depositor's remark. Rows were chosen to be rich in hits. Some 0.43% of all compounds tested hit in one or more screens of this group. Unless noted, calls come from the whole dose curve; as a rule, active = well fitted curve in the direction sought with a large enough effect; inconclusive = small, poorly fitted or top-dose-only effect, or another doubt; inactive = no such curve, though single readings can be large; an effect the other way counts as inactive or inconclusive.

SMILES | Rango dissoc inh | B2AR arrestin | CCT modulator | Rango complex inh | Mm-Cpn inhibitor
c1ccc(NCc2cccnc2)cc1 | -2% | 0% | -121* | 0% | -1%
COc1ccc(NC(=O)CNC(=O)c2nn(-c3ccc(OC)cc3OC)c(=O)c3ccccc23)c(OC)c1 | -11% | 0% | -56* | 6% | 1%
CCOc1ccc(NC(=O)COc2ccc(C(=O)NCc3cccnc3)cc2OC)cc1 | 0.37µM* | 0% | 2 | 5% | -21%
Cc1ccc(N(C(=O)c2csnn2)C(C(=O)NC2CCCCC2)c2ccccn2)c(C)c1 (centres undefined) | 3% | 0% | -32* | 0% | 0%
CC1(C(=O)Nc2ccccc2)Cc2c(-c3cccc(C(F)(F)F)c3)ccnc2O1 (centres undefined) | · | · | 2 | · | ·
CCOc1ccc(C(=O)COC(=O)c2cc(=O)[nH]c3ccccc23)cc1 | ? | -2% | -1 | ? | -16%
COc1cccc(NC(=O)Cc2nc(-c3ccccc3)sc2-c2ccc(C)cc2)c1 | -11% | -1% | 2 | 5% | 40µM*
COc1ccc(/C=C/C(=O)O)cc1S(=O)(=O)NC1CCS(=O)(=O)C1 (centres undefined) | 7% | 0% | -97* | -2% | -6%
NCc1ccccc1COc1ccccc1 | 26% | 0% | -1 | -2% | 0%
CC1(C)c2[nH]c3ccccc3c2C[C@@H]2C(=O)N(Cc3ccccc3Cl)C(=O)N21 | 12µM* | · | · | ? | ·
COc1ccc(NC2=Nc3ccccc3N3C2=Nc2c(c(C)nn2-c2ccc(C)cc2)C3c2cccnc2)cc1 (centres undefined) | -13% | 0% | -45* | ? | -1%
Cc1c(C(=O)c2ccccc2)c2ccccn2c1CCc1ccccn1 | 5% | -1% | -70* | -2% | -5%
COc1ccc(-c2nc3ccccc3o2)cc1OC | -9% | -1% | 0 | 0% | -1%
COC(=O)c1c(-c2cc(OC)cc(OC)c2)sc2ccc(OC)cc12 | 1% | 5% | 1 | 1% | 35µM*
Cn1c2cc(Br)sc2c2cnn(Cc3c(F)cccc3F)c(=O)c21 | · | -1% | · | · | 1%
CCC(C)(C)NC(=O)C(c1ccc(C)o1)N(Cc1ccc2c(c1)OCO2)C(=O)c1snc(C(N)=O)c1N (centres undefined) | 25% | 0% | 1 | 0% | 1%
Cc1cc(C)cc(OCCn2ccnc2)c1 | -3% | -1% | -73* | 3% | -1%
COc1ccc(N2CCN(C(=O)CSc3nnc(-c4ccco4)n3C)CC2)cc1 | 13% | 0% | -2 | 1% | 0%
O=C(Oc1ccc2ccc(=O)oc2c1)c1ccco1 | 16µM* | 0% | 0 | ? | -6%
CC(=O)Nc1ccc(-c2ccnc3c2CC(C)(C(=O)Nc2cccc(C(F)(F)F)c2)O3)cc1 (centres undefined) | · | · | -1 | · | ·
CS(=O)(=O)N(CC(=O)NCCSC1CCCCC1)c1ccccc1 | -19% | 0% | -33* | -4% | ?
O=C(O)c1ccc2c(c1)C(=O)N([C@]1(C(=O)O)CC1c1ccccc1)C2=O (some centres undefined) | · | 0% | · | · | -3%
CCOc1ccc(S(=O)(=O)N2CCN(Cc3ccc4c(c3)OCO4)CC2)cc1C | -3% | -1% | 0 | 2% | 3%
CCOC(=O)/C=C1/SCC(=O)N1CC(=O)c1ccc[nH]1 | -8% | · | 0 | -4% | ·
NC(=O)COc1ccc(C(=O)/C=C2/C(=O)Nc3ccccc32)cc1 | -15% | 0% | -19 | 4% | -1%
SMILES | Rango dissoc inh | B2AR arrestin | CCT modulator | Rango complex inh | Mm-Cpn inhibitor
Cc1cc(S(=O)(=O)N2CCCC(N(C)CCc3ccccn3)C2)c(C)cc1Cl (centres undefined) | -12% | 0% | -75* | 4% | -2%
COC(=O)c1c(-c2ccc(S(C)(=O)=O)cc2)sc2cc(OC)ccc12 | 20% | 0% | 1 | 0% | 35µM*
CC(C)=CC(=O)OCC(=O)Nc1ccccc1Cl | -19% | 0% | -54* | -1% | 1%
COc1ccc(C(=O)CCC(=O)NC2=NCCS2)cc1 | -11% | 0% | -81* | -1% | 0%
COc1cccc(COC(=O)C2CCN(S(=O)(=O)c3ccc(F)cc3)CC2)c1OC | -1% | 0% | -1 | ? | 1%
Cc1ccc(S(=O)(=O)N2CCCC(C(=O)O)C2)s1 (centres undefined) | 2% | 0% | -94* | 0% | 0%
CCCCN(C(=O)c1cc(CN2C(=O)c3ccccc3C2=O)ccc1OC)c1c(N)n(CC(C)C)c(=O)[nH]c1=O | 29% | · | -84* | 0% | ·
O=C(Nc1nnc(SCC(=O)N2CCCCC2)s1)C1CCCCC1 | 12% | 0% | -60* | 5% | -4%
Nc1nnc(SC2CC(=O)N(c3ccccc3)C2=O)s1 (centres undefined) | -9% | 0% | -97* | 0% | 0%
C=CCn1c2ccccc2c2nnc(SCC(=O)O)nc21 | 1% | -1% | -43* | 2% | 0%
CCNc1nc(NCC)n2c(SCC(=O)NC34CC5CC(CC(C5)C3)C4)nnc2n1 | 14% | 0% | -1 | -4% | 0%
CC1(C(=O)NS(=O)(=O)c2cccc(F)c2)CCN1C(=O)Cc1cccc2ccccc12 (centres undefined) | · | · | -2 | · | ·
COc1ccc(-c2c(-c3ccccc3OC)sc3ccccc23)cc1 | -16% | -1% | -2 | -10% | 14µM*
O=C(CCC(=O)N1CCN(c2ccccn2)CC1)c1ccc(Cl)s1 | -8% | 0% | -1 | 0% | 0%
COCCN1C(=S)N[C@@H](c2ccccc2)C(C(=O)OC)=C1C | · | 0% | · | · | -4%
O=C(CNC(=O)COc1ccccc1)NCc1cccnc1 | -4% | 0% | -41* | -3% | 1%
COc1ccc(NC(=O)/C(=C\c2ccc(OS(=O)(=O)c3ccc(C)cc3)cc2)NC(=O)c2ccccc2)cc1 | 2% | 0% | 2 | ? | 0%
COc1cc(/C=C/C(=O)O)cc(S(=O)(=O)NC2CCCC2)c1OC | ? | -1% | -1 | 2% | 1%
COc1ccc(C2=NS(=O)(=O)N(C)C(C(=O)N3CCC(C(N)=O)CC3)=C2)cc1 | -2% | 11% | -67* | 3% | 0%
CC(=Nc1ccccc1)C1=C(O)C(Cc2ccc(O)cc2)NC1=O (centres undefined) | 1% | · | -68* | 3% | ·
COc1cccc(COC(=O)c2ccc(S(=O)(=O)N3CCC(C)CC3)cc2)c1OC | 10% | 0% | -61* | -1% | 1%
CCOc1ccc(NC(=O)CCC(=O)NNC(=O)COc2ccc(C)cc2Br)cc1 | 3% | 0% | -36* | 0% | 1%
CCCC(=O)Nc1ccccc1NC(C)=O | -8% | 0% | -31* | 0% | 2%
N#Cc1cccc(-c2csc(N3CCC(C(N)=O)CC3)n2)c1 | · | · | · | · | -2%
CN(C(=O)C1CCCN1S(=O)(=O)c1ccc(Cl)cc1)c1ccccc1 (centres undefined) | 6% | 1% | -2 | -4% | 0%
CC(/C=C/c1ccccc1)=N\Nc1nc(-c2ccccc2)cs1 | -7% | 0% | -70* | ? | 1%
